Laboratory results reported in PubChem BioAssay (EPA / NIEHS).
Values joined by “and” are separate entries in the source; they are usually repeats but may differ in a detail not shown here. Equal values may be shown once. Inconclusive results are not listed. More than one record can exist for a structure, and the calls need not agree. Active and inactive are the calls of the source. Rule for the calls, unless noted: active = hit-call score of the fitted dose curve at least 0.9, where 1 is the maximum; inactive = score below 0.9.

Experiments:
[1] = CCTE_Simmons_MITO_basal_resp_rate: CCTE's HepG2 Seahorse XF Respirometric Screening Assay at Basal Respiratory State, Simmons Lab (AID 2284001); details: actives raise or lower the signal
Method in brief: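 Basal-phase OCR of HepG2 cells on a Seahorse XF96, analysed by bidirectional fit relative to DMSO vehicle; chemicals at 7 concentrations, 125 nM–100 uM final; three biological replicates; fenpyroximate and 2,4-dinitrophenol positive controls.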

[2] = CCTE_Simmons_MITO_max_resp_rate: CCTE's HepG2 Seahorse XF Respirometric Screening Assay at Maximal Respiratory State [uncoupled], Simmons Lab (AID 2284002); details: actives raise or lower the signal
Method in brief: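 HepG2 oxygen consumption measured on Seahorse XF after FCCP uncoupling, following test compound injection; 7 concentrations from 125 nM to 100 uM final. Readings every 6 min over 72 min, three biological replicates; bidirectional fit versus DMSO.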

[3] = CCTE_Simmons_MITO_inhib_resp_rate: CCTE's HepG2 Seahorse XF Respirometric Screening Assay at Inhibited Respiratory State [full ETC block], Simmons Lab (AID 2284006); details: actives raise or lower the signal
Method in brief: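 Seahorse respirometry, HepG2, 72 min total, 6-min mix/measure cycles. Cpd 125 nM–100 uM final ×7, n=3 biological. Sequential FCCP, rotenone/antimycin A; inhibited-respiration OCR, bidirectional fit vs DMSO.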

[4] = CCTE_Shafer_MEA_acute_spike_number: CCTE's Neural Acute Assay for Total Number of Spikes, Shafer Lab (AID 2284008);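 for AC50: curve fitted for decrease in spike count so AC50 reflects inhibitors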
Method in brief: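 Rat primary cortical neurons on 48-well MEA plates, DIV 13 or 15, at 37 C. 40 min baseline then 40 min with compound (0.03-40 uM); spikes detected at 8x rms noise, expressed as percent change from baseline.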

[5] = CCTE_Shafer_MEA_acute_firing_rate_mean: CCTE's Neural Acute Assay for Mean Firing Rate, Shafer Lab (AID 2284009);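 note: analyzed for loss of signal so actives lower firing rate relative to DMSO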
Method in brief: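 Rat cortical neuron cultures matured to DIV 13 or 15, equilibrated 20 min at 37 C, then recorded 40 min for baseline. Compound (0.03-40 uM) added and a further 40 min recorded; percent change in mean firing rate calculated per well.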

[6] = CCTE_Harrill_HTTr_Viability_MCF7: CCTE's 6-hour Cell Viability Assessment for the High-Throughput Transcriptomics (HTTr) Platform, in MCF-7 cells cultured in DMEM + 10% fetal bovine serum, Harrill Lab (AID 2284010)
Method in brief: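 Read-out is propidium iodide gain of signal by high-content imaging, reflecting membrane integrity loss. Measurements are taken 6 h after dosing, eight concentrations per chemical, with DMSO serving as baseline for bidirectional curve fitting.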

[7] = CCTE_Harrill_HTTr_CellCount_MCF7: CCTE's Cell Proliferation Assessment for the High-Throughput Transcriptomics (HTTr) Platform, Harrill Lab (AID 2284012; active = hit-call score of the fitted dose curve at least 0.9, where 1 is the maximum;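 note: cells exposed to compound for six hours; intended direction is loss of nuclei count meaning fewer cells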)
Method in brief: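 Cell count served as viability reporter: loss of Hoechst-stained nuclei, counted by high content imaging, marks decreased growth or survival. Exposure was 6 h in MCF-7 cells across eight concentrations, with DMSO as baseline.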

[8] = CCTE_Shafer_MEA_acute_burst_duration_mean: CCTE's Neural Acute Assay for Mean Burst Duration, Shafer Lab (AID 2284014);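 note: hits are decreases in mean burst duration relative to DMSO controls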
Method in brief: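 Rat cortical cultures, DIV 13/15; 40 min baseline, then 40 min with compound (0.03-40 uM), 37 C. Spikes: 300-5000 Hz band-pass, 8x rms threshold. Read-out: % change in mean single-electrode burst duration, DMSO-referenced, loss direction.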

[9] = CCTE_Shafer_MEA_acute_interburst_interval_mean: CCTE's Neural Acute Assay for Mean Interburst Interval, Shafer Lab (AID 2284016);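 note: percent change of mean interburst interval versus each well's own pre-dose baseline; curves fitted for decrease in interburst interval relative to DMSO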
Method in brief: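 Primary rat cortical neurons on 16-electrode MEA wells were recorded 40 min at baseline on DIV 13 or 15, then 40 min after compound (0.03-40 uM), at 37 C. Value is percent change in mean interburst interval per well, DMSO as negative control.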

[10] = CCTE_Shafer_MEA_acute_burst_percentage_mean: CCTE's Neural Acute Assay for Percentage of Spikes in a Burst, Shafer Lab (AID 2284017);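 for AC50: curve fitted for loss of signal so potency reflects decreased burst percentage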
Method in brief: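 Primary rat cortical neurons on 16-electrode MEA wells; 40 min baseline recorded at DIV 13 or 15, then 40 min after compound (0.03-40 uM) at 37 C. Well-mean fraction of spikes in single-electrode bursts; percent change from baseline, DMSO as negative control.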

[11] = CCTE_Shafer_MEA_acute_burst_percentage_std: CCTE's Neural Acute Assay for Standard Deviation of Burst Percentage, Shafer Lab (AID 2284018);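 note: fitted in the negative direction so actives lower burst percentage SD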
Method in brief: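 Rat primary cortical neurons on 48-well MEAs, DIV 13 or 15, 37 C. 40-min baseline then 40-min recording with compound (0.03-40 uM); well-level SD of per-electrode burst spike percentage, expressed as percent change from baseline.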

[12] = CCTE_Shafer_MEA_acute_per_network_burst_spike_number_mean: CCTE's Neural Acute Assay for Average Number of Spikes in a Network Burst, Shafer Lab (AID 2284019)
Method in brief: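 Rat cortical cultures, DIV 13/15; spike threshold 8x rms noise, 300-5000 Hz band-pass, 12.5 kHz sampling; wells need >/= 10 active electrodes. Compound 0.03-40 uM, 40 min, 37 C; % change vs own baseline, DMSO negative control.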

[13] = CCTE_Shafer_MEA_acute_per_network_burst_spike_number_std: CCTE's Neural Acute Assay for Standard Deviation of Number of Spikes in a Network Burst, Shafer Lab (AID 2284020);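 note: fitted for decrease in spike-number SD versus DMSO so actives lower it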
Method in brief: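 Rat cortical cultures, DIV 13/15, 37 C; 20-min stabilisation, 40-min baseline, compound 0.03-40 uM, 40-min re-record. Spikes detected at 8x rms noise (300-5000 Hz band-pass). Readout: % change from baseline in per-burst spike-number SD.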

[14] = CCTE_Shafer_MEA_acute_per_network_burst_electrodes_number_mean: CCTE's Neural Acute Assay for Mean Number of Electrodes in a Network Burst, Shafer Lab (AID 2284021);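 note: curves fitted for decreases only so hits reduce electrodes per burst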
Method in brief: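 Rat primary cortical neurons on 48-well MEAs, DIV 13 or 15, were treated at 0.03-40 uM. Spikes were detected at 8x rms noise and recorded at 37 C. The mean electrodes per network burst in a 40 min exposure recording was expressed as percent change from a 40 min baseline.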

[15] = CCTE_Shafer_MEA_acute_network_burst_percentage: CCTE's Neural Acute Assay for Percentage of Network Bursts, Shafer Lab (AID 2284022);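 note: curves fitted for loss so actives lower network burst percentage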
Method in brief: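 Rat primary cortical neuron networks on 48-well MEA plates, DIV 13 or 15, treated acutely with compound (0.03-40 uM, at least three wells). Percent of spikes within network bursts compared between 40-min recordings before and during exposure at 37 C, expressed as percent change.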

[16] = CCTE_Shafer_MEA_acute_cross_correlation_area: CCTE's Neural Acute Assay for Area of Cross Correlation, Shafer Lab (AID 2284024);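 note: curves fitted for loss of cross-correlation area so actives lower synchrony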
Method in brief: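 Rat primary cortical neurons on 48-well MEA, DIV 13 or 15; compounds 0.03-40 uM. Baseline and post-exposure 40 min recordings at 37 C; percent change in area under pooled inter-electrode cross-correlation near zero lag, relative to DMSO.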

[17] = CCTE_Harrill_HTTr_Apoptosis_MCF7: CCTE's 6-hour Apoptosis Assessment for the High-Throughput Transcriptomics (HTTr) Platform, in MCF-7 cells cultured in DMEM + 10% fetal bovine serum, Harrill Lab (AID 2284011)
Method in brief: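 MCF-7 cells in DMEM + 10% FBS exposed 6 h to chemicals over an eight-point dilution series. Caspase-3/7 activation imaged by high-content CellEvent Green staining; fitted bidirectionally versus DMSO.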

[18] = CCTE_Shafer_MEA_acute_per_burst_spike_number_mean: CCTE's Neural Acute Assay for Average Number of Spikes Per Burst, Shafer Lab (AID 2284015);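 note: hits are decreases in mean spikes per burst versus baseline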
Method in brief: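 Primary rat cortical neurons on 48-well MEA plates, treated on DIV 13 or 15 at 0.03-40 uM. Spontaneous activity recorded 40 min before and 40 min after compound at 37 C; percent change in mean spikes per single-electrode burst per well, fitted in the loss direction versus DMSO.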

[19] = biological target: Estrogen receptor (Homo sapiens) (UniProt P03372); assay: CCTE_Deisenroth_AIME_96WELL_LUC_Active: CCTE's 96-well Estrogen Receptor Transactivation Assay with AIME metabolic competence (ERTA luciferase; metabolism positive), Deisenroth Lab (AID 2284023; active = hit-call score of the fitted dose curve at least 0.9, where 1 is the maximum)
Method in brief: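 Metabolism-positive mode: induced rat hepatic S9 in alginate microspheres conditions test solutions (0.002 - 200 uM, 10 points) for 2 hours. VM7Luc4E2 ER luciferase reporter cells then exposed 24 h; positive-direction fit against 17beta-estradiol, n=4 typical.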

[20] = biological target: Estrogen receptor (Homo sapiens) (UniProt P03372); assay: CCTE_Deisenroth_AIME_96WELL_LUC_Inactive: CCTE's 96-well Estrogen Receptor Transactivation Assay without AIME metabolic competence (ERTA luciferase; metabolism negative), Deisenroth Lab (AID 2284025; active = hit-call score of the fitted dose curve at least 0.9, where 1 is the maximum)
Method in brief: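 Metabolism-negative arm: chemicals (0.002–200 uM, 10 points) incubated 2 h with alginate-water microspheres, then medium moved onto VM7Luc4E2 cells for 24 h luciferase read-out. Positive direction vs 17beta-estradiol; n≥4 experiments.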

Measured: AC50

Chain of Estrogen receptor (Homo sapiens) (P03372 whole entry, looked up): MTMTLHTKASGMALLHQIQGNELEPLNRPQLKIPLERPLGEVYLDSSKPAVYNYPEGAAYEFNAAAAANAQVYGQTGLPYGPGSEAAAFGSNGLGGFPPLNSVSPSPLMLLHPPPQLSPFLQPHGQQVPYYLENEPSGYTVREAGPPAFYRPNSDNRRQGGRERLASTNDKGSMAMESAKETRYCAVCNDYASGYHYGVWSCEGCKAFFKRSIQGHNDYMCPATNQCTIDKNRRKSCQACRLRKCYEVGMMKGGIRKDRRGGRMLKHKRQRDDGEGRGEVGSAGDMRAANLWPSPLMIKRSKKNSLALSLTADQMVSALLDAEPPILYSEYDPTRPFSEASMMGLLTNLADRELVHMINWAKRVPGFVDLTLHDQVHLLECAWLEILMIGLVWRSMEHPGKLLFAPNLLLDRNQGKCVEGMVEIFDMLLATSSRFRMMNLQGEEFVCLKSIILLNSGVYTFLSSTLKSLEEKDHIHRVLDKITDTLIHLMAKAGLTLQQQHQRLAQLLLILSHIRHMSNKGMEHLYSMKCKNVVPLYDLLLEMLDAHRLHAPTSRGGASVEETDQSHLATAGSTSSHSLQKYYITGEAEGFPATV

COP(=S)(OC)Oc1nc(Cl)c(Cl)cc1Cl
active: [10] 0.102 µM | [13] 0.358 µM
not listed: [17] | [18] | [19] | [20]
inactive: all other assays above

Cc1ccc(-c2c(Cl)nc(C#N)n2S(=O)(=O)N(C)C)cc1
active: [1] 982 nM | [2] 34 µM | [9] 6.03 µM
not listed: [7] | [19] | [20]
inactive: all other assays above

CO/C=C(/C(=O)OC)c1ccccc1Oc1cc(Oc2ccccc2C#N)ncn1
active: [1] 9.66 µM and 9.17 µM | [2] 6.48 µM and 5.12 µM | [3] 17.9 µM and 8.88 µM | [9] 11.1 µM | [10] 10.2 µM | [14] 7.21 µM | [15] 11.1 µM
not listed: [17] | [19] | [20]
inactive: all other assays above

CCCN(CCC)c1c([N+](=O)[O-])cc(S(N)(=O)=O)cc1[N+](=O)[O-]
active: [1] 30700 nM | [2] 34 µM | [4] 4.91 µM | [5] 4.91 µM | [9] 5 µM | [10] 5 µM
inactive: [1] | [2] | [3] | [6] | [17] | [7] | [8] | [18] | [11] | [12] | [13] | [14] | [15] | [16]

CC(C)Oc1cc(-n2nc(C(C)(C)C)oc2=O)c(Cl)cc1Cl
active: [9] 4.16 µM
not listed: [17] | [19] | [20]
inactive: all other assays above

COP(N)(=O)SC (stereo not given)
not listed: [1] | [2] | [3] | [7] | [17] | [19] | [20]
inactive: all other assays above

CC(Oc1ccc(Cl)cc1Cl)C(=O)O (stereo not given)
not listed: [1] | [2] | [3] | [7] | [17] | [19] | [20]
inactive: all other assays above

CNC(=O)ON=CC(C)(C)SC
not listed: [1] | [2] | [3] | [7] | [17] | [19] | [20]
inactive: all other assays above

CCCCC(CC)COC(=O)c1ccccc1C(=O)OCC(CC)CCCC (stereo not given)
inactive: [6] | [7] | [19] | [20]
